PglD DTNB: PglD (C. jejuni) enzyme inhibition; purified PglD enzyme, DTNB colorimetric CoA detection; hit rate 0.098% among 360,000; inhibition, % at 12.5 µM; in the data active = inhibition above about 16%, passing the limit was not always enough; inconclusive = no clear call, values can overlap the other calls
FGF22 binding: FGF22 (human) thermal shift binding. Q9HCT0. recombinant FGF22 thermal shift, SYPRO orange fluorescence; percent of sucrose octasulfate shift, DMSO zero. activity (Tm shift, normalised), % at 9.99 µM. hit rate 1.5% among 340,000. AID 651658;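 active = mean Tm shift, scaled 0 neutral to 100 positive control, at about 1.3% or above, every replicate too, limit read from the data; inconclusive = no clear call, values can overlap the other calls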
Target sequence (Q9HCT0 whole entry, looked up): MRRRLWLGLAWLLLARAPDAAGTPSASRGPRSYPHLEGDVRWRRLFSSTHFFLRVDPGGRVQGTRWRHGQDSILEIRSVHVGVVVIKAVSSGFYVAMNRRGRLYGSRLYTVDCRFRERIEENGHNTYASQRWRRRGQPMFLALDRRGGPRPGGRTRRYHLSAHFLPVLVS
dFosB act-1: enhances mouse delta FosB homodimer DNA binding; hit rate 0.99% among 340,000; P13346; activation, % at 25 µM; AID 493131; purified delta FosB, TAMRA-CDK5 oligo fluorescence polarization; percent of positive-control signal above neutral wells;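 active = mean activation above about 17%, with every replicate also reaching it, limit read from the data, passing the limit was not always enough; inconclusive = only one of the two conditions met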
Target sequence (P13346 whole entry, looked up): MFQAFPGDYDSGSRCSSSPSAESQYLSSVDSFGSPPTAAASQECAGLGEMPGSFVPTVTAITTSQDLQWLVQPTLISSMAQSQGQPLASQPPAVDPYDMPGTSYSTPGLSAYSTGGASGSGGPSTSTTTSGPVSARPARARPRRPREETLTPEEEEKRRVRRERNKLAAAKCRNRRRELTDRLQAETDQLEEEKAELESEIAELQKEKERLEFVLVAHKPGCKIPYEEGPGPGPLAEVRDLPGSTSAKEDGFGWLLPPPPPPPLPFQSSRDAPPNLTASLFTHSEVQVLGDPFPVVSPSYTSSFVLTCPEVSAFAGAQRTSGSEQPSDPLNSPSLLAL
PvdQ acylase: blocks Pseudomonas aeruginosa PvdQ acylase activity; purified PvdQ acylase, fluorescence plate reader; inhibition, % at 10 µM; hit rate 0.063% among 340,000; in the data active = inhibition above about 30%, passing the limit was not always enough; inconclusive = no clear call, values can overlap the other calls
SIRT5 block: inhibitors of human sirtuin-5 desuccinylase; Q9NXA8; hit rate 1.1% among 330,000; inhibition, % at 15 µM; Purified SirT5, succinyl-peptide AMC, trypsin-coupled fluorescence; in the data active = inhibition above about 15%; inconclusive = no clear call, values can overlap the other calls
CDK5 inh: blocks human CDK5/p35 kinase activity. inhibition, % at 10 µM. Q00535+Q15078. Recombinant CDK5/p35, ADP-Glo luminescence, 60 min. hit rate 0.01% among 330,000;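 active = highest replicate inhibition of at least 50% and at least 75% of replicates reaching 50%; inconclusive = only one of the two criteria met; inactive = both criteria failed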
dFosB act-2: activators of mouse delta FosB homodimer DNA binding; shares compounds with dFosB act-1; activation, % at 24.9 µM; 2,400 tested, under 10 active; purified delta FosB, TAMRA-CDK5 oligo fluorescence polarization; normalised: neutral wells 0, positive control 100; AID 588690;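 active = highest replicate activation at or above 34% and every replicate reaching that threshold; inconclusive = meets only one of the two criteria; inactive = meets neither criterion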;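 also: higher polarization means more probe DNA bound by delta FosB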
Large screens that a line does not name were inactive (follow-up assays come after a bar, where shown). A selection: hits, their analogues and other compounds. The true share with any hit is near 2.8%.

COc1ccccc1-n1cc(CN2CCN(CC=C(C)C)C(CCO)C2)cn1 (configuration not stated)	none
CC(=O)N1CCN(C2=Nc3cccc4cccc2c34)CC1	dFosB act-1 17 (no result: FGF22 binding, SIRT5 block) | dFosB act-2 inactive
O=C(O)c1ccccc1NS(=O)(=O)c1ccc(N/N=C/c2cccc(O)c2O)c([N+](=O)[O-])c1	none
C[C@H](CO)N1C[C@H](C)[C@@H](CN(C)Cc2ccc(C(F)(F)F)cc2)OCCCC[C@H](C)Oc2ccc(NC(=O)CCC(F)(F)F)cc2C1=O	none (no result: dFosB act-1, PvdQ acylase, CDK5 inh)
O=C(CSc1ncnc2[nH]ncc12)Nc1nc(-c2ccc(F)c(F)c2)cs1	dFosB act-1 33.1 (no result: PglD DTNB) | dFosB act-2 inactive
CC(NC(=O)C(c1ccccc1)c1ccccc1)C(=O)O (configuration not stated)	none
C[C@@H]1CCCCO[C@@H](CN(C)S(C)(=O)=O)[C@H](C)CN([C@@H](C)CO)C(=O)c2cc(NC(=O)Cc3ccccc3)ccc2O1	none (no result: dFosB act-1, PvdQ acylase, CDK5 inh)
Cc1ccc(OCC(=O)Nc2ccc(-c3nc4ncccc4o3)cc2)c(C)c1	dFosB act-1 73 (no result: FGF22 binding, SIRT5 block) | dFosB act-2 inactive
C[C@H]1CN([C@@H](C)CO)C(=O)c2cc(NC(=O)Nc3cccc4ccccc34)ccc2O[C@H]1CN(C)Cc1ccc(C(=O)Nc2ccccc2N)cc1	none (no result: dFosB act-1, PvdQ acylase, CDK5 inh)
O=C(CCCn1c(=O)[nH]c2ccc(Br)cc2c1=O)NCc1ccc(Cl)cc1	dFosB act-1 100 (no result: PglD DTNB) | dFosB act-2 inactive
COc1ccc(CN2CN(S(=O)(=O)c3cccs3)c3nc4ccccc4nc32)cc1	dFosB act-1 57.9 (no result: PglD DTNB) | dFosB act-2 inactive
COCC(=O)Nc1ccc2c(c1)C(=O)N(C)C[C@@H](OC)[C@@H](C)CN(Cc1ccccc1)[C@H](C)CO2	none (no result: dFosB act-1, PvdQ acylase, CDK5 inh)
CC(=O)c1cn(CC(=O)Nc2ccccc2C(F)(F)F)c2ccccc12	none (no result: PglD DTNB)
O=C(COc1ccc(F)cc1)Nc1cc(Cl)ccc1-n1cncn1	dFosB act-1 26 | dFosB act-2 inactive
O=C(COc1ccc2ccccc2c1Br)Nc1ncn[nH]1	dFosB act-1 25 (no result: PglD DTNB) | dFosB act-2 inactive
Cc1sc2nc(CN3CCCC3)nc(N3CCN(S(=O)(=O)c4cccc(F)c4)CC3)c2c1C	dFosB act-1 44 | dFosB act-2 inactive
O=C(CSc1nnc(NC(=O)C2CC2)s1)Nc1ccccc1	dFosB act-1 25 | dFosB act-2 inactive
COc1ccc(CN(C)C[C@H]2Oc3ccc(NS(C)(=O)=O)cc3CC(=O)N([C@@H](C)CO)C[C@H]2C)cc1	none (no result: dFosB act-1, PvdQ acylase, CDK5 inh)
FC(F)(F)c1ccc(/C=N/n2c(COc3ccccc3)n[nH]c2=S)cc1	none
CN(/N=C/c1ccc2c(c1)OCO2)c1nc(N2CCOCC2)nc(N2CCOCC2)n1	none (no result: PglD DTNB)
COc1ccc(-c2[nH]ncc2/C=N\NC(=O)c2ccc(C(C)(C)C)cc2)cc1OC	none (no result: PglD DTNB)
COc1ccc(Cl)cc1NC(=O)c1[nH]c(C)c(C(C)=O)c1C	dFosB act-1 35.5 | dFosB act-2 inactive
CCOc1cc(/C=N/NC(=O)c2ccc(CN3CCOCC3)cc2)ccc1OCc1ccccc1	dFosB act-1 20.7 (no result: FGF22 binding, SIRT5 block) | dFosB act-2 inactive
Cn1c(=O)cc(OCCCC(=O)Nc2ccc3c(c2)OCCO3)c2ccccc21	dFosB act-1 44 (no result: FGF22 binding, SIRT5 block) | dFosB act-2 inactive
O=C(Cn1c(C(F)(F)F)nc2ccccc21)Nc1ccccc1C(=O)O	none (no result: FGF22 binding)
CO[C@@H]1CN(C)C(=O)c2ccc(NC(=O)Nc3cc(F)ccc3F)cc2OC[C@H](C)N(C(=O)c2cnccn2)C[C@@H]1C	none (no result: dFosB act-1, PvdQ acylase, CDK5 inh)
COC(=O)c1ccc(NC(=O)c2sc3nc(-c4ccccc4)cn3c2C)cc1	dFosB act-1 26 (no result: FGF22 binding, SIRT5 block) | dFosB act-2 inactive
O=C(CN1C(=O)C2CC=CCC2C1=O)Nc1nnc(SCc2c(Cl)cccc2Cl)s1 (configuration not stated)	dFosB act-1 38.8 (no result: FGF22 binding, SIRT5 block) | dFosB act-2 inactive
COc1ccc(/C=N/NC(=O)c2[nH]nc3c2CCc2ccccc2-3)cc1OC	dFosB act-1 88.1 (no result: PglD DTNB) | dFosB act-2 inactive
CCS(=O)(=O)c1ccc(Sc2nncn2C)c([N+](=O)[O-])c1	none (no result: PglD DTNB)
COc1cccc(NC(=O)N[C@@H]2CC[C@H](CC(=O)N3CCOCC3)O[C@H]2CO)c1	none (no result: dFosB act-1, PvdQ acylase, CDK5 inh)
Cc1ccc(S(=O)(=O)NNC(=O)c2c(O)c3ccccc3[nH]c2=O)cc1	dFosB act-1 21, SIRT5 block 17 | dFosB act-2 inactive
Cc1ccc(S(=O)(=O)N[C@@H]2CC[C@H](CC(=O)N3CCc4ccccc4C3)O[C@H]2CO)cc1	none (no result: dFosB act-1, PvdQ acylase, CDK5 inh)
COc1cc(/C=N/NC(=O)c2ccncc2)ccc1OCC(=O)Nc1ccccc1	none
COc1cc2[nH]c(=O)n(Cc3ccc(C(=O)N4CCC(N5CCCCC5)CC4)cc3)c(=O)c2cc1OC	dFosB act-1 34 (no result: FGF22 binding, SIRT5 block) | dFosB act-2 inactive
C[C@@H]1CCCCO[C@@H](CN(C)Cc2ccc3c(c2)OCO3)[C@@H](C)CN([C@H](C)CO)C(=O)c2cc(NC(=O)c3ccncc3)ccc2O1	none (no result: dFosB act-1, PvdQ acylase, SIRT5 block, CDK5 inh)
CN(C)C(=O)c1cc2c(c(-c3cccc(-c4ccccc4F)c3)n1)[C@H](CCO)N(S(C)(=O)=O)C2	none (no result: PglD DTNB, dFosB act-1, PvdQ acylase, CDK5 inh)
Cc1ccc(NC(=O)Cc2c(F)cccc2Cl)cc1S(=O)(=O)N1CCOCC1	none
COc1cccc(CNC(=O)CCCn2c(=S)[nH]c3cc4c(cc3c2=O)OCO4)c1	dFosB act-1 32 | dFosB act-2 inactive
CCOC1=C/C(=C/c2c(N)n3nc(CC(=O)N4CCCC4)sc3nc2=O)C=CC1=O	none
Cc1[nH]c2ccccc2c1C(=O)CN1C(=O)C(=O)N(C2CCCC2)C1=O	dFosB act-1 47 (no result: PglD DTNB) | dFosB act-2 inactive
COc1ccc(Cn2c(C)c(C)c(C#N)c2NC(=O)Nc2cccc(C)c2)cc1	dFosB act-1 63 (no result: FGF22 binding, SIRT5 block) | dFosB act-2 inactive
CC(=O)Nc1cc2cc(NS(=O)(=O)c3ccc(Cl)cc3)ccc2oc1=O	dFosB act-1 93.1 | dFosB act-2 inactive
O=C(Nc1cc(Cl)ccc1-n1cncn1)c1ccc(Br)o1	FGF22 binding 13, dFosB act-1 36 (no result: PglD DTNB) | dFosB act-2 inactive
C[C@H]1CN([C@@H](C)CO)S(=O)(=O)c2ccc(C3=CCCCC3)cc2O[C@H]1CN(C)C(=O)CN(C)C	none (no result: dFosB act-1, PvdQ acylase, CDK5 inh)
Cc1ccc(S(=O)(=O)N(C)C[C@H]2OCCCC[C@@H](C)Oc3ccc(NS(=O)(=O)c4c(C)noc4C)cc3C(=O)N([C@@H](C)CO)C[C@H]2C)cc1	none (no result: dFosB act-1, PvdQ acylase, CDK5 inh)
CS(=O)(=O)NNC(=O)c1csc(Cc2c(Cl)sc3ccc(Cl)cc23)n1	dFosB act-1 36 (no result: PglD DTNB, SIRT5 block) | dFosB act-2 inactive
CO[C@H]1CC[C@@H]2CCOc3ccc(C#N)cc3C(=O)N(C)[C@@H](C)C(=O)N(C)C[C@H]1O2	none (no result: dFosB act-1, PvdQ acylase, CDK5 inh)
CCC(=O)N1CC[C@@H]2[C@@H](CO)Nc3ccc(-c4ccccc4)cc3[C@@H]21	none (no result: FGF22 binding, dFosB act-1, PvdQ acylase, SIRT5 block, CDK5 inh)
CC(C)CC#Cc1ccc2c(c1)O[C@H](CN(C)C(=O)C1CCCCC1)[C@H](C)CN([C@H](C)CO)S2(=O)=O	none (no result: dFosB act-1, PvdQ acylase, CDK5 inh)
CCOc1cc(/C=N/NC(=O)Cn2nc([N+](=O)[O-])cc2C)ccc1OCc1ccc(F)cc1	dFosB act-1 35.3 (no result: FGF22 binding, SIRT5 block) | dFosB act-2 inactive
Cc1ccc2c(C)nc(N/C(N)=N/S(=O)(=O)c3ccccc3)nc2c1	dFosB act-1 25 | dFosB act-2 inactive
